# Test results from PubChem BioAssay.
# Values joined by “and” are separate entries in the source; they are usually repeats but may differ in a detail not shown here. Identical values can stand only once. Records with an inconclusive call do not appear. Active and inactive are the calls of the source.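 How the source made its calls, unless noted: active means compounds whose cell count with miR-34 switched on is under 0.7 times the count with it off; inactive means the rest.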
# Key:
# [1] = circadian clock period modulators, cell-based, LOPAC library, luminescence reporter (AID 2774; call rule not given here;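 further: values are relative to mean of DMSO wells on each plate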); details: circadian reporter cells, at 7 µM, actives lie on both sides
# [2] = test system: Hepatitis C virus NS3 helicase; test: HCV NS3 helicase inhibitors, primary screen, biochemical, fluorescence polarization, LOPAC1280 library (AID 687035; in the data active means inhibition above about 37%); details: Purified HCV NS3 helicase, Cy5-dT15 ssDNA binding fluorescence polarization; stronger effect = higher value; concentration not given here
# [3] = Cy5 fluorescence quenching or enhancement artefacts, artefact control for HCV NS3 helicase inhibitor project, biochemical, LOPAC1280 (AID 687037; call rule not given here); details: Cy5-DNA-NS3h complex fluorescence interference counterscreen
# [4] = sensitizers of A549 cells to miR-34 induction, primary screen, imaging, A549 dox-inducible miR-34, nuclei and caspase counts (AID 1347080); details: A549 miR-34 inducible, Hoechst nuclei count, 48 h
# [5] = phospholipid biosynthesis inhibitors in animal cells, primary screen, cell-based, LOPAC library, screen 4 (AID 1347384; call rule not given here); details: phospholipid biosynthesis inhibition screen, at 10 µM
# [6] = viability rescue of complex I mutant cybrids, primary screen, cell-based, galactose medium, ATP luminescence (AID 1645843;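 active means z-score of at least 1.8 in each of two replicates, scored against plate mean and spread of sample wells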;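 further: positive z means more ATP and so rescue of galactose-driven cybrid death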); details: complex I mutant cybrid cells, 72 h, stronger effect = higher value
# [7] = biological target: ATP-dependent translocase ABCB1 (Homo sapiens) (UniProt P08183); test: MDR1 (ABCB1) efflux transporter inhibition, cell-based (AID 377; in the data active means fluorescence slope change above about 50%); details: MDR1-expressing cells, fluorescent substrate accumulation slope; stronger effect = higher value; concentration not given here
# [8] = hESC survival regulators, cell-based (AID 493140; call rule not given here;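 further: cells exposed to compounds for four days before counting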); details: human embryonic stem cell survival screen; stronger effect = higher value
# [9] = liver-stage malaria parasite growth inhibition, primary screen, cell-based, HepG2, luciferase luminescence, HepG2 viability (AID 624349; in the data active means parasite load remaining mostly below about 12%, no sharp cut-off; inactive means mostly above about 10%;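 further: 100% = mean of DMSO negative control wells on the same plate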); details: P. berghei liver stage in HepG2, luciferase luminescence, concentration not given here; parasite load remaining: stronger effect = lower value; viability: measured here: HepG2 viability without parasites
# [10] = survival rescue of mitochondrial mutant cells in low glucose, primary screen, MELAS cybrids, Rieske KO mouse fibroblasts, CellTiter-Glo (AID 1508586;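 active means mean z-score across replicates of 1.96 or higher in either the MELAS or the Rieske mutant cell line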;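 further: z relative to plate mean and SD of compound and empty wells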)
# [11] = biological target: NAD(+) hydrolase SARM1 (Homo sapiens) (UniProt Q6SZW1); test: SARM1 TIR NADase inhibitors, cell lysate, NAD-Glo luminescence (AID 1508614;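 active means compound whose remaining NAD level is above about 45 nM, limit read from the data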); details: SAM-TIR HEK293T lysate NADase, at 1 µM, stronger effect = higher value
# [12] = biological target: Mitogen-activated protein kinase 7 (Homo sapiens) (UniProt Q13164); test: ERK5 transactivation activators in reporter cells, primary screen, cell-based, HTS (AID 1508626;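 active means luciferase signal above three times the same-plate solvent-only control wells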;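 further: luciferase driven by Gal4-ERK5 fusion binding five Gal4 sites before minimal TATA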); details: HeLa Gal4-ERK5 transactivation, 18 h, at 5 µM, stronger effect = higher value
# [13] = stronger effect = lower value, cell number ratio, induced over uninduced
# [14] = measured here: relative caspase fold change +Dox/-Dox
# [15] = measured here: total cells with miR-34 induction, stronger effect = lower value
# [16] = measured here: total cells without miR-34 induction
# [17] = MELAS cybrid survival, CellTiter-Glo 48 h, stronger effect = higher value
# [18] = Rieske KO mouse fibroblast survival, CellTiter-Glo 72 h
# ATP-dependent translocase ABCB1 (Homo sapiens), sequence (P08183 whole entry, looked up): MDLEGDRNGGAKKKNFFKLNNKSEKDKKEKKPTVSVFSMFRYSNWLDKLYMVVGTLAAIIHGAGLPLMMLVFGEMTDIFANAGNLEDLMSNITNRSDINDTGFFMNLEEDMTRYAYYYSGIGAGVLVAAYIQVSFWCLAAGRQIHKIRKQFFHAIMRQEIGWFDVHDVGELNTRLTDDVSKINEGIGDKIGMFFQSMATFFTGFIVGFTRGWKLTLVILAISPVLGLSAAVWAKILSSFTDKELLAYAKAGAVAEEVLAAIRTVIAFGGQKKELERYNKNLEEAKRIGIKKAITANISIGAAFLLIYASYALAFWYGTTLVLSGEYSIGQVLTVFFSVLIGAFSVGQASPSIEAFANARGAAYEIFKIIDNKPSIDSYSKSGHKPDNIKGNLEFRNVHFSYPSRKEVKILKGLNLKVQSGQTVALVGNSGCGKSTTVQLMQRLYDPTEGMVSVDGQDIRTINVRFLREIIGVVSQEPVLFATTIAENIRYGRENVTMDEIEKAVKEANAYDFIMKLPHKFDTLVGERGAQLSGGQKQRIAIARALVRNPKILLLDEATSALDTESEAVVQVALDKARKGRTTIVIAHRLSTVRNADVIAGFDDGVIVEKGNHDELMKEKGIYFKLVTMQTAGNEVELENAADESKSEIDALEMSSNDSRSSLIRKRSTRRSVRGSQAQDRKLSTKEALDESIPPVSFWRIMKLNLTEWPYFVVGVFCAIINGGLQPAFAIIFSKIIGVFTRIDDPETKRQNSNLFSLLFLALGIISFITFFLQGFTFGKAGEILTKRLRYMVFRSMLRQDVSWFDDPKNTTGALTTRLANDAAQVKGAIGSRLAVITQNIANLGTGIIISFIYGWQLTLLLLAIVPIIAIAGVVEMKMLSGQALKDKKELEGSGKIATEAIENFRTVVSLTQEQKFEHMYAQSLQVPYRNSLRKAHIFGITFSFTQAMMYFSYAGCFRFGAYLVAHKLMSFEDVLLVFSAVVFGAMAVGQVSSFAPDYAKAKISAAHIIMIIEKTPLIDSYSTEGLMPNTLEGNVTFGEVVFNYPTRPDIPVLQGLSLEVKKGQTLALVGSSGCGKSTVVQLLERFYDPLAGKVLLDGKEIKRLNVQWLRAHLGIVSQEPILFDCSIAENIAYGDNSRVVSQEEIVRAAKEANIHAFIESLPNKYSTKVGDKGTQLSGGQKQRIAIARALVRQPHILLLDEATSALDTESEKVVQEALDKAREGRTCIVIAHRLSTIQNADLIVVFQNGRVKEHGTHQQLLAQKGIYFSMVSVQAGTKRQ
# Mitogen-activated protein kinase 7 (Homo sapiens), sequence (Q13164 whole entry, looked up, the tested form may be a part): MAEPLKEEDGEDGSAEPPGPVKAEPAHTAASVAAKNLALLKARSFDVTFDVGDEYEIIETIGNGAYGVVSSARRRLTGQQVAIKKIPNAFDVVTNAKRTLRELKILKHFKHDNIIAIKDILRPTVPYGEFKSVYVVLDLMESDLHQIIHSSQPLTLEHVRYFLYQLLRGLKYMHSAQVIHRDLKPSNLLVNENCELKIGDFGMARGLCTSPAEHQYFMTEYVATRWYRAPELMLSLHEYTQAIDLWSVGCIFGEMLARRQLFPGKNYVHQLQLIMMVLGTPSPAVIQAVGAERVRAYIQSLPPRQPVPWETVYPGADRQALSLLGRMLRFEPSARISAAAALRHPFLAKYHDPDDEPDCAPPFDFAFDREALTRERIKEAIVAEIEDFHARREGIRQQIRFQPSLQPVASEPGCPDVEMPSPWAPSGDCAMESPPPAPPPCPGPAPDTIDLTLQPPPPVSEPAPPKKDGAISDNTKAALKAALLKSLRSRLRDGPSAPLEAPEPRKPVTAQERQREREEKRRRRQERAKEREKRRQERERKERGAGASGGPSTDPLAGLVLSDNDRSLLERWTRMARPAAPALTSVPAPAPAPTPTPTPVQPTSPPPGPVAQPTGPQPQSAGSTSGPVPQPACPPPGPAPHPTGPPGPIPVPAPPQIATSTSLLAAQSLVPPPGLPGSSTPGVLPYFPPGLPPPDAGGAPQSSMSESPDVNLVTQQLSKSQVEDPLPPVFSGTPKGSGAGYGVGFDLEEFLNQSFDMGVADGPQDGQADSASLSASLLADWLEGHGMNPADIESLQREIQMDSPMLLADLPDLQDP
# NAD(+) hydrolase SARM1 (Homo sapiens), sequence (Q6SZW1 whole entry, looked up, the tested form may be a part): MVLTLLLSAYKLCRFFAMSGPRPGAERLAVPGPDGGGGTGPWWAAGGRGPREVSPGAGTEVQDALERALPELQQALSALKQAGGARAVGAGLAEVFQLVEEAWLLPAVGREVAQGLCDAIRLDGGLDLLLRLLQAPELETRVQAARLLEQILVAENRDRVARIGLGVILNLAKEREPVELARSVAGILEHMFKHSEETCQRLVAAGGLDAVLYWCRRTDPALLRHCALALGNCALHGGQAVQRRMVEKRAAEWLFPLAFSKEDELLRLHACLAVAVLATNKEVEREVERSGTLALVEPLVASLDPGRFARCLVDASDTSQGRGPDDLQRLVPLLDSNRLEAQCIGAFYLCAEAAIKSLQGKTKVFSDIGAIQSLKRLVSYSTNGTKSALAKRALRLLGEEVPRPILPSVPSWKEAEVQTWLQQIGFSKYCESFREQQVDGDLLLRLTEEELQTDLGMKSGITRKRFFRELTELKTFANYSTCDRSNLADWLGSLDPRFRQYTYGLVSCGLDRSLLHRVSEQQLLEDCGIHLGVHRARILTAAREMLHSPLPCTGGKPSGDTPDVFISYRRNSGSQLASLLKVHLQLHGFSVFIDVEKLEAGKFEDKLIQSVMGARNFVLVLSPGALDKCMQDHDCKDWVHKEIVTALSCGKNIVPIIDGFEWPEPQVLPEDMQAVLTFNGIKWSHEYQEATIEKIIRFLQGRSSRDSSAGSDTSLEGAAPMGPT
SMILES,period change [1],inhibition [2],fluorescence ratio (interference) [3],"fold change [4, 13]","fold change [4, 14]","cell count [4, 15]","cell count [4, 16]",outcome [5],z-score [6],fluorescence slope change [7],survival [8],parasite load remaining [9],viability [9],"z-score [10, 17]","z-score [10, 18]",remaining NAD [11],luciferase signal [12]
COc1cc(CNC(=O)CCCCCCC(C)C)ccc1O,0.135 h (inactive),-5% (inactive),1 (inactive),1.08 (inactive) and 1.04 (inactive),0.866 and 1.07,10600 and 5720,9840 and 5480,inactive,-0.085 (inactive),–,–,–,–,–,–,–,–
CO/N=C(\C(=O)N[C@@H]1C(=O)N2C(C(=O)O)=C(COC(C)=O)CS[C@H]12)c1csc(N)n1 (stereo in doubt),-0.095 h (inactive),–,–,1.01 (inactive) and 0.948 (inactive),2.06 and 1.21,10500 and 9330,10300 and 9840,–,0.04 (inactive),81.1% (active),16.2 (inactive),35.6% (inactive) and 93.3% (inactive),65.7% and 139%,0.18 (inactive),-0.136,10 nM (inactive),152 AU (inactive)
C[C@@H]1NC(=O)NC1=O,–,–,–,0.891 (inactive) and 0.879 (inactive),1.07 and 1.01,8770 and 8800,9840 and 10000,–,–,57.7% (active),3.92 (inactive),81.4% (inactive) and 66.6% (inactive),97.9% and 95.3%,0.462 (inactive),-0.44,–,–
COc1ccc2cc(C(C)C(=O)O)ccc2c1 (stereo not given),–,–,–,0.873 (inactive) and 1.59 (inactive) and 0.829 (inactive),1.19 and 0.614 and 0.98,8070 and 7920 and 7570,9240 and 4980 and 9130,–,0.575 (inactive),–,–,40.8% (inactive),47.4%,-0.171 (inactive) and 0.614 (inactive),0.627 and 0.253,–,–
O=C1CC(c2ccc(O)cc2)Oc2cc(O)cc(O)c21 (stereo not given),–,–,–,0.857 (inactive) and 0.936 (inactive),1.25 and 0.746,9030 and 10100,10500 and 10800,–,–,29.7% (inactive),12.5 (inactive),129% (inactive) and 75.7% (inactive),105% and 74.5%,-0.339 (inactive),0.634,–,–
CNCC(O)C(O)C(O)C(O)CO (stereo not given),–,–,–,0.893 (inactive) and 0.901 (inactive),1.03 and 1.16,8100 and 7840,9080 and 8700,–,–,–,4.5 (inactive),95.3% (inactive),101%,-0.226 (inactive),0.0963,–,–
N[C@@H](Cn1ccc(=O)c(O)c1)C(=O)O,–,-3% (inactive),1 (inactive),1.03 (inactive) and 0.872 (inactive),1.54 and 1.46,10200 and 9120,9910 and 10400,inactive,0.455 (inactive),–,–,61.9% (inactive),117%,–,–,–,68 AU (inactive)
O=C(O)C=Cc1ccc(Cn2ccnc2)cc1,–,–,–,0.955 (inactive) and 0.883 (inactive) and 0.902 (inactive),1.3 and 1.43 and 0.779,9560 and 7820 and 10000,10000 and 8860 and 11100,–,0.575 (inactive),–,–,–,–,-0.304 (inactive) and -0.385 (inactive),0.761 and 0.973,–,–
CCCCC[C@H](O)/C=C/[C@@H]1[C@@H](C/C=C\CCCC(=O)O)[C@@H](O)C[C@H]1O,–,–,–,–,–,–,–,–,0.625 (inactive),–,95.3 (inactive),32.1% (inactive),102%,-0.59 (inactive),-0.344,–,–
